# Data as given in the supplement of paper PMC3334620.
# Over roughly 33,000 sequences, “E-score (-0.5 to 0.5)” has its median near -0.021; the highest 2% begin near 0.32. The sample as a whole holds a higher share of the highest values than the screen did.
# Molecular target: T1, Zap1 (UniProt P47043)
# T1 sequence: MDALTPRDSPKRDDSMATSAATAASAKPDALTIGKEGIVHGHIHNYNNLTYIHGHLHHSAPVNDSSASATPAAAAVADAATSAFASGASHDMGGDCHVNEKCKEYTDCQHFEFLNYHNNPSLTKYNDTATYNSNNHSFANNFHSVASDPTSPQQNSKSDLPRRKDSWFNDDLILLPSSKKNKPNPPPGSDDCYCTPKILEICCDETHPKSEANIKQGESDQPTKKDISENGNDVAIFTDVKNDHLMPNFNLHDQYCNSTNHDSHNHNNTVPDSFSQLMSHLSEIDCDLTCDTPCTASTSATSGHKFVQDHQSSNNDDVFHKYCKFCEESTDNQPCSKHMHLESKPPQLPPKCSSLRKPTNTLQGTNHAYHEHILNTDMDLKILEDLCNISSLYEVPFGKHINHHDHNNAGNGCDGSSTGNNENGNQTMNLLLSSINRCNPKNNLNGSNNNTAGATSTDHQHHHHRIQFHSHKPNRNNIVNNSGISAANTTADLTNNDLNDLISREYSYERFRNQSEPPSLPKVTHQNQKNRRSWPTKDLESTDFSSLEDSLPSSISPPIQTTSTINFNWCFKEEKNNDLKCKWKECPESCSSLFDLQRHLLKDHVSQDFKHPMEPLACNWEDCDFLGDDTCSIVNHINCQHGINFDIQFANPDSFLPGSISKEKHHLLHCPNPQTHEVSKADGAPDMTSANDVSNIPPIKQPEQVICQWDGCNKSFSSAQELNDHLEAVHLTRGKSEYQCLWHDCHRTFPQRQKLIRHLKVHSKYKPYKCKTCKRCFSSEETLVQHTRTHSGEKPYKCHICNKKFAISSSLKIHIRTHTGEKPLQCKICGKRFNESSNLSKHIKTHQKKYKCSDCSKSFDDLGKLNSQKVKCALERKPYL
# Test: PBM E-score (8-mer binding enrichment) (E-score (-0.5 to 0.5)); higher = stronger / more preferred TF binding
# Settings: protein concentration: 200 nM; construct: GST-full length
# Method: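 Universal 'all 10-mer' protein binding microarrays (Agilent AMADID 015681) probed with GST-tagged S. cerevisiae TFs (full-length or DBD) made by in vitro transcription/translation (PURExpress), about 100-200 nM. Bound TF was detected with fluorescent anti-GST. Each ungapped 8-mer (which stands for itself and its reverse complement) is scored by the PBM enrichment score (E-score), a modified Wilcoxon-Mann-Whitney statistic from -0.5 to +0.5, computed with the Universal PBM Analysis Suite. Scale: above 0.35 generally sequence-specific binding.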
row,Sequence,PBM E-score
1,CTAACCTA,0.327
2,AAGGGTTG,0.441
3,ACGACCCA,0.2
4,CCCCAGGA,-0.128
5,AAACAGGT,0.135
6,CAACTGGC,-0.0185
7,CCTCTGAA,-0.072
8,GTGGGTAA,0.0319
9,ACTCCTTG,0.0145
10,CATGACGC,-0.108
11,CACCCTTA,0.269
12,ACCTTAAC,0.358
13,CGTCGAGC,-0.244
14,ACGACTCG,-0.134
15,CCTCTCAC,-0.0256
16,GTAGGGAA,-0.112
17,CGTTAAAC,0.21
18,CGGACCCA,0.195
19,CGGGTAAC,0.351
20,GCTGGTCA,0.0223
21,GACTGTAC,-0.147
22,ACCACAAA,0.35
23,GGGGTTAC,0.464
24,CCAACCCG,0.148
25,CCCAATTC,0.157

row,Sequence,PBM E-score
1,TCGCGAGA,0.117
2,CGAGAAAC,0.0891
3,GGCGATCA,-0.283
4,TATGACCA,0.288
5,ATCTGGAA,-0.00838
6,TTTCAAAA,0.321
7,AGGACCAG,-0.0376
8,AATCAGTA,-0.0224
9,CGGGTGAC,0.167
10,CACCCGGG,0.129
11,TAAGGGGA,0.00031
12,AAACTTCT,0.0376
13,AAAAACCC,0.196
14,AGATATCT,0.0317
15,AGGTAACT,0.237
16,AGGTACAA,0.15
17,CCCCTCCC,0.0739
18,CCGGGCGC,-0.315
19,GTGATTTA,0.193
20,CCAGATGA,-0.0669
21,TACCCCAA,0.363
22,CCGACCTC,-0.0902
23,CCACCCTC,0.358
24,ATTAACCC,0.334
25,CATTCTAG,-0.0521

row,Sequence,PBM E-score
1,GGGGGTCA,-0.132
2,AGTACCCA,0.289
3,ATTGTGGC,0.0557
4,ACCCGTCT,-0.0166
5,ATATGGGG,-0.0334
6,CTTAACCC,0.387
7,AAAAGGGT,0.386
8,CACCAGTG,-0.0732
9,ATGAGGTG,0.0386
10,CGGTTGTA,0.153
11,AGAGCAAT,-0.181
12,ACCCTCCT,0.189
13,AGTGACCC,0.347
14,CACCTAAA,0.191
15,ACTGTTCT,-0.0178
16,TACCTCTA,0.347
17,AGAGCTAC,-0.184
18,GCGGTAGC,0.0107
19,GAAGGGGA,-0.0649
20,CGGTACAC,0.0303
21,ATGGGGCG,-0.129
22,AATGACCT,0.393
23,AACAACCC,0.408
24,AATGTCGT,-0.0154
25,GTGACGCA,0.0591

row,Sequence,PBM E-score
1,TGCCTTAA,-0.0666
2,CTGGAGGA,-0.216
3,GCATACCC,0.344
4,ACTAGATA,0.115
5,CTCAACCC,0.201
6,AGTACTCA,-0.0985
7,GAGGGTCC,0.134
8,CTAGGTTC,0.0156
9,ATAAGGTA,0.231
10,GCTGAGAA,-0.156
11,ATGGTTCC,0.21
12,ATGTAACC,0.395
13,GGTACCTA,0.398
14,GGATAACA,-0.0812
15,ATAAAGAT,0.00332
16,ATAGGTTC,0.138
17,AACAACAA,0.181
18,ATGGTATC,0.183
19,AGTGGTTA,0.434
20,TACCGCGA,0.328
21,GGTAACTA,0.313
22,CTCAGGCA,-0.158
23,ATGAGAGA,-0.0163
24,GCCCACCC,0.335
25,ACAACTAT,0.204

row,Sequence,PBM E-score
1,ATCCCTCA,-0.0235
2,CACCCTGC,0.331
3,ACTTGCAC,-0.141
4,TCCCTTAA,0.0619
5,TCGGGTCA,0.233
6,GCGGTCAC,0.313
7,ACCAGGGT,0.358
8,AGGGGTTG,0.337
9,TGCGCACA,-0.037
10,ATAAGGTC,0.184
11,AGGATCTG,-0.242
12,TCCATTCA,0.0213
13,AGGTCTGA,-0.0295
14,CGGCTCGA,-0.172
15,CTGAGGTA,0.275
16,CAAGGTCC,0.151
17,GCCACACA,-0.0586
18,CGCCAGCG,-0.255
19,GTGCTGTA,-0.06
20,AATAACCA,0.445
21,AGCTTTAT,-0.0486
22,ATATCTGG,-0.138
23,GAATGACC,0.338
24,AGGTGACG,0.182
25,ACCCTACA,0.419

row,Sequence,PBM E-score
1,TTATCAAA,0.2
2,ACCCACCC,0.373
3,CCATCCAG,-0.155
4,TAGGGTCA,0.408
5,ACGACCCG,0.0256
6,AACCCGAT,0.31
7,ACTAGCTG,-0.214
8,TCACAGAA,-0.00307
9,CATAACAA,0.179
10,CCAAAAAG,0.248
11,ACCCCCAC,-0.286
12,CCGGACCG,-0.129
13,CTAACCAG,0.146
14,AAAGGTCT,0.238
15,CAACTGTC,-0.0568
16,AACCTCGC,0.295
17,CACGGTTC,-0.13
18,AAGCCTGC,-0.182
19,AAGGTTCT,0.327
20,AGTCTTAT,-0.115
21,CAGGGGAG,-0.0274
22,CTTAGACC,-0.0476
23,GACCCGGA,0.118
24,GTAACCTA,0.458
25,ACCAGTTA,0.206

row,Sequence,PBM E-score
1,CATATATA,0.13
2,AACGTTGC,-0.161
3,ACAGAAAG,0.11
4,AGCAACCG,-0.0288
5,CGCTACCC,0.302
6,AGCCCTAA,-0.00909
7,CACCTCGG,0.0517
8,GGGAAACC,0.324
9,CATACAGC,-0.249
10,ACGGTTGG,-0.0119
11,CCCCTTCA,-0.105
12,GATGGTGA,-0.0368
13,CGATGGCG,-0.284
14,CTAGCAAC,-0.0149
15,CCTGCTCG,-0.0742
16,AAAACATA,0.0671
17,CCCCTCGG,0.34
18,ACGGTTAA,0.258
19,GGATACCC,0.393
20,ACGGTATG,-0.0688
21,ACATTCGT,-0.0131
22,AGTAACGG,0.126
